Laboratory results published in PubChem BioAssay AID1159580 (chemical genetic matrix, 2015).
Where “and” joins values, the source holds several entries; their conditions need not be identical. Equal values may be shown once. In all, about 5,500 compounds went through this assay and about 2,000 (36%) were called active. About 18% were inconclusive and are not listed. Cut-off read from the data, not from the text of the source: active = normalized growth mostly below about 0.91 (no sharp cut-off); inconclusive = no clear call, values can overlap the other calls; inactive = mostly above about 0.92. This is one part of the list.

Test: chemical genetic growth profiling, strain panel (AID 1159580);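 note: tested at 20 µM; growth read once vehicle control cultures reached saturation at 30 °C; 1 = growth at the plate median or of vehicle wells; lower values mean less growth of the strain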
Settings: S. cerevisiae deletion strains, growth OD

Measured: normalized growth

CCCCCC(O)C1C(=O)OC(C)C(O)/C=C/C=C/C=C/C=C/C=C(\C)C(O)CC(O)CC(O)CC(O)CC(O)CC(O)CC1O (configuration not stated)
inactive: locus YAL013W, strain DEP1, active compounds read low 1.01 | locus YAL021C, strain ccr4, active compounds read low 1.01 | locus YAL026C, strain drs2, active compounds read low 0.994 | locus YAL030W, strain snc1, active compounds read low 0.985 | locus YBL061C, strain skt5, active compounds read low 0.982 | locus YBR009C, strain hhf1, active compounds read low 0.996 | locus YBR021W, strain FUR4, active compounds read low 1.02 | locus YBR023C, strain chs3, active compounds read low 0.989 | locus YBR171W, strain sec66, active compounds read low 0.982 | locus YBR229C, strain ROT2, active compounds read low 1.01 | locus YBR231C, strain swc5, active compounds read low 0.992 | locus YBR279W, strain paf1, active compounds read low 0.993 | locus YCL011C, strain gbp2, active compounds read low 1 | locus YCL016C, strain dcc1, active compounds read low 0.986 | locus YCL029C, strain bik1, active compounds read low 1.03 | locus YCL061C, strain MRC1, active compounds read low 0.992 | locus YCL069W, strain vba3, active compounds read low 0.993 | locus YCR088W, strain abp1, active compounds read low 0.993 | locus YDL005C, strain med2, active compounds read low 0.995 | locus YDL035C, strain GPR1, active compounds read low 1.02 | locus YDL040C, strain nat1, active compounds read low 0.99 | locus YDL074C, strain BRE1, active compounds read low 1.01 | locus YDL101C, strain DUN1, active compounds read low 1.01 | locus YDL134C, strain PPH21, active compounds read low 1.01 | locus YDL185W, strain tfp1, active compounds read low 1.03 | locus YDL192W, strain arf1, active compounds read low 1.04 | locus YDR001C, strain nth1, active compounds read low 0.983 | locus YDR069C, strain doa4, active compounds read low 0.996 | locus YDR101C, strain arx1, active compounds read low 1.02 | locus YDR137W, strain rgp1, active compounds read low 1.01 | locus YDR150W, strain NUM1, active compounds read low 1.02 | locus YDR159W, strain sac3, active compounds read low 0.96 | locus YDR162C, strain NBP2, active compounds read low 1.02 | locus YDR195W, strain ref2 0.96 | locus YDR297W, strain sur2, active compounds read low 1.01 | locus YDR318W, strain mcm21, active compounds read low 1.03 | locus YDR334W, strain swr1, active compounds read low 0.986 | locus YDR335W, strain msn5, active compounds read low 0.985 | locus YDR388W, active compounds read low 1.03 | locus YDR392W, strain spt3, active compounds read low 0.937 | locus YDR502C, strain sam2, active compounds read low 1.01 | locus YEL003W, strain gim4, active compounds read low 0.993 | locus YEL037C, strain rad23, active compounds read low 1.02 | locus YEL061C, strain CIN8 (second series), active compounds read low 0.98 | locus YEL061C, strain CIN8, active compounds read low 1 | locus YER015W, strain faa2, active compounds read low 0.991 | locus YER016W, strain bim1, active compounds read low 0.986 | locus YER110C, active compounds read low 1.02 | locus YER111C, strain swi4, active compounds read low 0.996 | locus YER155C, strain BEM2 (second series), active compounds read low 0.976 | locus YER155C, strain BEM2, active compounds read low 1.02 | locus YER167W, strain BCK2, active compounds read low 1.04 | locus YFR010W, strain ubp6, active compounds read low 0.984 | locus YGL078C, strain dbp3, active compounds read low 1.01 | locus YGL086W, strain mad1, active compounds read low 1.03 | locus YGL167C, strain pmr1, active compounds read low 0.984 | locus YGL173C, strain kem1, active compounds read low 0.993 | locus YGL227W, strain vid30, active compounds read low 0.989 | locus YGL240W, strain doc1, active compounds read low 0.981 | locus YGL248W, strain PDE1, active compounds read low 1.01 | locus YGL253W, strain hxk2, active compounds read low 1 | locus YGR078C, strain PAC10, active compounds read low 1 | locus YGR135W, strain pre9, active compounds read low 1.02 | locus YGR229C, strain SMI1, active compounds read low 1.02 | locus YGR252W, strain gcn5, active compounds read low 1.04 | locus YHR013C, strain ard1, active compounds read low 0.966 | locus YHR027C, strain rpn1, active compounds read low 0.994 | locus YHR030C, strain SLT2, active compounds read low 1.01 and 0.963 | locus YHR079C, strain IRE1 (second series), active compounds read low 1.02 | locus YHR079C, strain IRE1, active compounds read low 0.959 | locus YHR094C, strain hxt1, active compounds read low 1.02 | locus YHR129C, strain ARP1, active compounds read low 1 | locus YHR142W, strain chs7, active compounds read low 1.01 | locus YHR200W, strain rpn10, active compounds read low 1.02 | locus YIL066C, strain RNR3, active compounds read low 1.01 | locus YIL073C, strain SPO22, active compounds read low 1.12 | locus YIL125W, strain kgd1, active compounds read low 1.03 | locus YIR030C, strain dcg1, active compounds read low 1.02 | locus YJL092W, strain hpr5, active compounds read low 0.985 | locus YJL095W, strain BCK1 (second series), active compounds read low 0.988 | locus YJL095W, strain BCK1, active compounds read low 1.01 and 0.975 | locus YJL115W, strain asf1, active compounds read low 0.991 | locus YJL129C, strain trk1, active compounds read low 0.976 | locus YJL134W, strain LCB3, active compounds read low 1.01 | locus YJL154C, strain vps35, active compounds read low 0.985 | locus YJL164C, strain tpk1, active compounds read low 1 | locus YJL166W, strain qcr8, active compounds read low 0.997 | locus YJL168C, strain set2, active compounds read low 1.02 | locus YJL187C, strain SWE1 (second series), active compounds read low 1 | locus YJL187C, strain SWE1, active compounds read low 0.995 | locus YJR043C, strain POL32, active compounds read low 1.03 | locus YJR066W, strain TOR1, active compounds read low 0.939
